Assay outcomes from PubChem BioAssay.
Only some compounds are listed: those with a hit (about 4.6% of all), similar ones and a draw of the others.
TRHR agonist: activates the human TRH receptor. P34981. TRHR cells, calcium flux fluo-8, FDSS agonist mode. activation, % at 2 µM. 0.18% of 360,000 active. AID 493084; note: 0% is about no effect
Target sequence (P34981 whole entry, looked up): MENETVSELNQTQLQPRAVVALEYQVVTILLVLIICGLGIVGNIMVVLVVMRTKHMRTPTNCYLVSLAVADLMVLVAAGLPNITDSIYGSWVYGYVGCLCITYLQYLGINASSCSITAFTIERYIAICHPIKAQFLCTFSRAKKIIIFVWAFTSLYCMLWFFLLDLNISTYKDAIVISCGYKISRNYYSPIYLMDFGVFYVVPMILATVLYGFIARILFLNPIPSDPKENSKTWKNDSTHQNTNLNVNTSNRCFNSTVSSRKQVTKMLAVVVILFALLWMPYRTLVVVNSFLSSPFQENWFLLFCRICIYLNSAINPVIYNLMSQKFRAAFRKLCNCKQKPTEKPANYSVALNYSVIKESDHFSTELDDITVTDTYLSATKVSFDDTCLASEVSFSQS
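In this calcium-flux screen, cells bearing human TRHR are dye-loaded with fluo-8, baselined for 10 cycles, then exposed to library compounds; positive kinetic calcium responses during the agonist phase mark hits, with TRH as control.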
D1 antagonist: antagonists of human D1 dopamine receptor; HEK293 TREx D1 cells, calcium flux, dopamine EC80; stronger effect = lower value; activity change, negative = inhibition, % at 10 µM; 3.2% of 360,000 active; in the data active = activity change below about -30%; note: % is set by controls: 0 for no effect and ±100 for the full control effect
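Calcium flux readout: force-coupled, inducible Hek293 Trex D1 line, cells induced overnight at 30 C with tetracycline, dye-loaded 30–90 min at RT. Antagonism scored against EC80 dopamine challenge given 180 s after compound.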
D1 ag: activates the human D1 dopamine receptor. HEK293 T-REx D1 cells, calcium flux, agonist mode. activation, % at 2 µM. 1% of 360,000 active. P21728; note: 0% is about no effect
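Agonism was scored from calcium flux recorded over 180 s (1 read/s) after pintool compound addition, following a 10-cycle baseline. Cells were inducible force-coupled HEK293 TREx D1, plated overnight at 30 C and loaded with no-wash calcium dye.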
D1 PAM: human D1 dopamine receptor positive modulation | P21728 | HEK293 TREx D1 cells, calcium flux, dopamine EC20 potentiation | potentiation, % at 10 µM | 0.036% of 360,000 active | AID 504651; in the data active = potentiation above about 30%; note: 0% is about no effect
TRHR PAM: allosterically enhances the human TRH receptor. P34981. TRHR cells, fluo-8 calcium fluorescence, EC20 TRH enhancement. enhancement, % at 2 µM. 0.66% of 360,000 active; in the data active = enhancement above about 30%; note: 0% is about no effect
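TRHR-expressing cells loaded with fluo-8 calcium dye were read kinetically (ex 480/em 530) during compound addition, then stimulated with an EC20 of TRH (10 nM final). Enhancement of the Gq-mediated intracellular calcium response was scored.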
* marks the source's active call; other numbers are inactive results; . = no result given. Cut-off read from the data, not from the text of the source, unless noted: active = activation above about 30%; inactive = the rest.

SMILES	TRHR agonist	D1 antagonist	D1 ag	D1 PAM	TRHR PAM
O=C(CNC(=O)c1ccc(Br)o1)Nc1ccncc1	-0.1	-63.5*	0.1	-4.2	-1.2
COc1ccc(C(=O)c2cn(Cc3ccccc3)c3ccccc3c2=O)cc1OC	-0.4	-33.4*	1.0	0.2	47.8*
O=C(O)c1cc(=O)c2cccc(O)c2[nH]1	0.8	10.8	1.1	-1.1	1.6
O=C(Nc1ccc2oc(-c3cccc(Cl)c3Cl)nc2c1)c1cccc(Br)c1	0.8	-6.2	-1.4	0.9	5.3
CC(=O)c1cc(C#N)c(N2CCN(c3ccccc3)CC2)nc1C	0.5	-43.1*	3.6	-9.6	-1.9
COc1ccc(-c2nc(NC(=O)Cn3ccc(C(F)(F)F)n3)sc2C)cc1	1.3	-40.4*	2.2	4.4	-1.9
O=C(CCn1c(=O)c2cccn2c2cccnc21)NCc1cccc(Br)c1	-0.4	-1.5	-1.0	1.0	-4.9
COc1cc(/C(C)=N/NC(=O)c2nnn(-c3nonc3N)c2-c2cccs2)ccc1O	0.0	-2.9	5.5	1.3	-1.3
Brc1[nH]nc2ccccc12	0.0	-33.4*	1.5	-5.1	-4.2
CCOc1ccc(CCNC(=O)c2cnc3sc(N4CCCCC4)nn3c2=O)cc1	0.4	2.5	2.2	-5.2	-2.3
O=C(NC(c1ccccc1)c1ccccc1)c1cccc(S(=O)(=O)NCc2ccccc2)c1	0.7	-9.1	7.1	-4.5	0.3
O=C(NCCc1ccc(Cl)cc1)c1cccn1-c1nnc(N2CCCC2)s1	-0.3	-14.4	0.7	-5.0	-4.1
Cc1cc(C)n2ncc(C(=O)O)c2n1	-0.2	-46.0*	-1.5	-3.5	1.5
Cc1ccc2c(nc3s/c(=C/c4cccs4)c(=O)n32)c1C	-1.1	1.8	2.1	0.7	0.1
CC1CCn2c(nc3cc(C(=O)NCc4ccc(F)cc4)ccc32)C1 (stereo unspecified)	-0.2	-4.0	-0.2	-3.4	-0.6
CC(=O)Nc1ccc(S(=O)(=O)Oc2ccc(N3C(=O)C4CCCCC4C3=O)cc2)cc1 (stereo unspecified)	-3.0	-51.9*	37.6*	-9.3	22.4
Clc1cccc(OCCCCN2CCCCC2)c1	0.1	-4.3	4.9	-5.5	34.3*
COc1ccccc1C1CC(c2ccc(NS(C)(=O)=O)cc2)=NN1S(=O)(=O)c1ccccc1 (stereo unspecified)	0.3	4.3	4.8	-0.1	2.6
CC(=O)N1CCN(C(=O)C2(NC(=O)Nc3cccc(F)c3)CCCCC2)CC1	1.1	-7.7	2.6	.	-5.5
O=S(=O)(Nc1cccnc1)c1ccc(Cl)c(C(F)(F)F)c1	0.5	-37.7*	1.1	-7.3	-1.4
CCOC(=O)c1ccc(NC(=S)Nc2cccc(N)n2)cc1	0.2	-34.2*	1.5	-3.7	13.1
CCOc1ccc(N2CC(NC(=O)C3CC3)CC2=O)cc1 (stereo unspecified)	0.2	.	0.6	0.0	3.3
Cc1cccc(N2CCN(C(c3ccc(F)cc3)c3nnc(-c4ccccc4)o3)CC2)c1C (stereo unspecified)	0.7	-9.2	-0.9	1.3	12.2
CN(C)c1ccc(NC(=O)CSc2nc(C3CC3)nc3ccccc23)cc1	0.2	-2.3	0.9	-3.5	6.1
Cn1c2ccccc2c(=O)c2ccc(-c3ccc4c(c3)OCO4)cc21	-1.1	-48.2*	0.8	-8.0	-6.0
SMILES	TRHR agonist	D1 antagonist	D1 ag	D1 PAM	TRHR PAM
Cc1ccc(NC(=O)C2CCCN(S(=O)(=O)c3c(C)n[nH]c3C)C2)cc1Cl (stereo unspecified)	2.6	6.2	36.4*	2.4	-6.6
O=C(NCCN1CCCCC1)Nc1ccccc1F	0.4	-12.8	5.3	-7.3	0.8
CCC(C(=O)Nc1ccc(C(C)C)cc1)n1nc(C)n2c(cc3cc(C)ccc32)c1=O (stereo unspecified)	-0.8	9.5	1.4	-2.4	8.6
O=C(OCCN=C1NS(=O)(=O)c2ccccc21)c1ccccc1	-0.6	-3.8	1.2	-0.6	-4.1
COc1ccc(CC(=O)c2ccc(OC)c(OC)c2C)cc1OC	0.5	-34.2*	17.7	-0.2	5.2
COc1cccc(-c2cc(C(=O)NCc3ccco3)no2)c1	0.1	-8.5	0.6	-5.0	4.0
CCOC(=O)N1CCN(C(=O)COC(=O)c2ccccc2NCCO)CC1	0.3	-3.4	5.9	-2.1	-0.2
O=C(Nc1ccc(C(=O)N2CCCCC2)cc1)c1ccc(Br)cc1	-1.0	-31.0*	3.8	-4.0	1.4
CC(OC(=O)CCCN=C1NS(=O)(=O)c2ccccc21)C(=O)Nc1ccc(F)c(F)c1F (stereo unspecified)	-1.3	-0.7	32.8*	-3.1	-1.6
Cc1ccc(C(=O)NCC(=O)N2CCC(Cc3ccccc3)CC2)cc1	-2.0	-35.8*	9.3	-2.2	3.5
COC(=O)C1=CN(Cc2ccc(OC)cc2)C=C(C(=O)OC)C1c1cc(OC)c(OC)c(OC)c1	0.6	2.1	5.5	0.0	2.1
COc1ccc(OC)c(NC(=O)c2ccc(Cl)cc2)c1	-0.4	-36.3*	-0.8	9.5	-8.4
FC(F)(F)c1ccccc1NC(=S)N1CCCCCC1	-0.3	5.7	-0.7	-2.1	0.4
O=C(COC(=O)Cc1ccccc1F)Nc1ccc2c(c1)OCO2	-0.8	-37.1*	4.8	-4.0	-6.3
O=C(c1cc(-c2ccccc2)on1)N1CCc2ccccc2C1	1.1	0.1	1.4	-6.1	36.1*
Cc1ccc(NC(=O)COC(=O)CCc2ccc(S(=O)(=O)N3CCOCC3)cc2)cc1F	-0.2	-30.7*	13.9	-4.1	-6.8
C/C(=N/NC(N)=S)c1cc2ccc(O)cc2oc1=O	3.6	5.6	5.6	-4.7	1.5
CCC(CC)NC(=O)COC(=O)c1cc(Br)ccc1Cl	-0.7	-35.6*	0.1	-4.6	23.2
C/C(=N\Nc1ccc([N+](=O)[O-])cc1)c1cc2ccccc2o1	17.3	-30.2*	59.5*	-11.8	8.8
COc1ccc(C(=O)NCC(c2ccc(N(C)C)cc2)N2CCc3ccccc32)cc1OC (stereo unspecified)	-1.5	-1.3	3.1	-0.5	-4.3
CC(=O)N1CCc2cc(CNS(=O)(=O)c3ccc(Br)s3)ccc21	-0.4	-13.5	7.1	-1.6	-2.2
CC(=O)c1cn(CCOc2ccccc2C)c2ccccc12	-0.3	-38.0*	17.7	-7.3	-6.0
